Read-out in assay [1]: Transforming growth factor beta 1 (TGFb1), TGFB1 (gene 7040)
Briefly: BSK_KF3CT_TGFb1: BioMAP Diversity Plus: KF3CT Assay for Transforming growth factor beta 1 (TGFb1) Biomarker Activity (AID 2283072). The following applies: primary human keratinocytes with fibroblasts; actives raise or lower the signal. The method, boiled down:
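Read-out: ELISA for TGF-b1 in keratinocyte/foreskin fibroblast human skin co-culture, 24 h after dosing; bidirectional curve fit vs DMSO baseline; gain or loss of signal scored.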

Read-out in assay [2]: C-C motif chemokine 2 (Homo sapiens) (UniProt P13500)
Kind of assay: BSK_KF3CT_MCP1: BioMAP Diversity Plus: KF3CT Assay for Monocyte Chemoattractant Protein 1 (MCP1/CCL2) Biomarker Activity (AID 2283073). The note with it: primary human keratinocytes with fibroblasts; actives raise or lower the signal. The method, boiled down: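 Keratinocytes and foreskin fibroblasts were co-cultured, dosed with chemical, and sampled 24 h later. MCP-1 was quantified by ELISA, and the endpoint was analyzed with bidirectional fitting using DMSO as negative control.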

Read-out in assay [3]: Matrix Metallopeptidase 9 (MMP9), MMP9 (gene 4318)
Kind of assay: BSK_KF3CT_MMP9: BioMAP Diversity Plus: KF3CT Assay for Matrix Metallopeptidase 9 (MMP9) Biomarker Activity (AID 2283074).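 As to AC50: MMP9 protein level quantified by ELISA in the co-culture.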 The following applies: primary human keratinocytes with fibroblasts; actives raise or lower the signal. The method, boiled down:
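MMP-9 quantified by ELISA after 24 h chemical treatment of primary human skin keratinocyte/fibroblast co-cultures; gain or loss fitted against DMSO, with parallel SRB staining (0.1% SRB, 560 nm) for overt cytotoxicity.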

Read-out in assay [4]: urokinase plasminogen activator (uPA), PLAU (gene 5328)
Kind of assay: BSK_KF3CT_uPA: BioMAP Diversity Plus: KF3CT Assay for urokinase plasminogen activator (uPA) Biomarker Activity (AID 2283075). The following applies: primary human keratinocytes with fibroblasts; actives raise or lower the signal. The method, boiled down:
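ELISA read-out of uPA 24 h after dosing human skin keratinocytes co-cultured with foreskin fibroblasts. Signal change fitted both ways relative to DMSO; sulforhodamine B on parallel cultures marks overt cytotoxicity.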

Read-out in assay [5]: CD40, CD40 (gene 958)
Briefly: BSK_LPS_CD40: BioMAP Diversity Plus: LPS Assay for CD40 Biomarker Activity (AID 2283076). The note with it: primary human HUVEC with PBMC; actives raise or lower the signal. The method, boiled down: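 CD40 signal, measured by ELISA, is fitted in both directions relative to DMSO vehicle. The system is an LPS-driven human vascular primary co-culture of endothelial cells and PBMC, sampled 24 h after compound addition.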

Read-out in assay [6]: E-selectin (Homo sapiens) (UniProt P16581)
Briefly: BSK_LPS_Eselectin: BioMAP Diversity Plus: LPS Assay for Eselectin Biomarker Activity (AID 2283077). The note with it: primary human HUVEC with PBMC; actives raise or lower the signal. In a few lines:
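Signal of E-selectin, detected by ELISA, served as the endpoint; cells were umbilical vein endothelium with PBMC, read 24 h after treatment. DMSO defined baseline, and both increases and decreases were fitted.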

Read-out in assay [7]: Interleukin-8 (IL8), CXCL8 (gene 3576)
Briefly: BSK_LPS_IL8: BioMAP Diversity Plus: LPS Assay for Interleukin-8 (IL8) Biomarker Activity (AID 2283078). The following applies: primary human HUVEC with PBMC; actives raise or lower the signal. The method, boiled down: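 Endothelial cells and PBMC from human donors are co-cultured, treated with chemicals and LPS, then assayed for IL-8 by ELISA after 24 h. Parallel SRB staining (0.1% SRB after 10% TCA fixation, 560 nm) flags cytotoxicity.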

Assay [8] can be described thus: BSK_LPS_SRB: Viability Assessment in the BioMAP Diversity Plus: LPS Assay (AID 2283079).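 Also: total protein by sulforhodamine B absorbance as a cytotoxicity measure; measured one day after compound addition; fitted in both directions against DMSO so loss or gain of signal counts.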 The note with it: primary human HUVEC with PBMC. The method, boiled down:
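Overt cytotoxicity was gauged by sulforhodamine B total-protein staining in a primary human vascular endothelial and mononuclear cell co-culture 24 h post-dosing. Activity was fitted in both directions relative to DMSO.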

Read-out in assay [9]: Interleukin-1 alpha (IL1a), IL1A (gene 3552)
Briefly: BSK_LPS_IL1a: BioMAP Diversity Plus: LPS Assay for Interleukin-1 alpha (IL1a) Biomarker Activity (AID 2283080). The following applies: primary human HUVEC with PBMC; actives raise or lower the signal. In a few lines:
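Measured: IL-1 alpha via ELISA at 24 h in LPS-activated human umbilical vein endothelium–PBMC co-culture. Baseline: DMSO, bidirectional fitting.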

Read-out in assay [10]: Monocyte Chemoattractant Protein-1 (MCP1), CCL2 (gene 6347)
Kind of assay: BSK_LPS_MCP1: BioMAP Diversity Plus: LPS Assay for Monocyte Chemoattractant Protein-1 (MCP1) Biomarker Activity (AID 2283081).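 As to AC50: secreted MCP-1 protein quantified by ELISA in culture supernatant.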 The note with it: primary human HUVEC with PBMC; actives raise or lower the signal. In a few lines: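 LPS-stimulated HUVEC/PBMC co-culture; chemical, 24 h; MCP-1 by ELISA; bidirectional fit vs DMSO; cytotoxicity via SRB (0.1% stain, 10% TCA fix, 560 nm) in parallel wells.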

Assay [11] can be described thus: BSK_LPS_PGE2: BioMAP Diversity Plus: LPS Assay for Prostaglandin E2 (PGE2) Biomarker Activity (AID 2283082). The note with it: primary human HUVEC with PBMC; actives raise or lower the signal. The method, boiled down:
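ELISA read-out of PGE2 from human umbilical vein endothelial cells co-cultured with peripheral blood mononuclear cells under LPS, 24 h post-dose. Gain or loss of signal scored relative to DMSO baseline.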

Read-out in assay [12]: Macrophage colony-stimulating factor (MCSF), CSF1 (gene 1435)
Briefly: BSK_LPS_MCSF: BioMAP Diversity Plus: LPS Assay for Macrophage colony-stimulating factor (MCSF) Biomarker Activity (AID 2283083). The note with it: primary human HUVEC with PBMC; actives raise or lower the signal. In a few lines: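 Compound is added to a human vascular primary co-culture of umbilical vein endothelium and blood mononuclear cells. After 24 h, M-CSF is quantified by ELISA. Signal changes are fitted in both directions against DMSO.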

Read-out in assay [13]: Tissue Factor, F3 (gene 2152)
Kind of assay: BSK_LPS_TissueFactor: BioMAP Diversity Plus: LPS Assay for Tissue Factor Biomarker Activity (AID 2283084). The note with it: primary human HUVEC with PBMC; actives raise or lower the signal. The method, boiled down:
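In this co-culture system of umbilical vein endothelium with PBMC, stimulated with LPS, cell-surface CD142 is detected by ELISA at 24 h. Endpoint values derive from bidirectional fitting, DMSO serving as baseline.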

Read-out in assay [14]: Tumor necrosis factor (Homo sapiens) (UniProt P01375)
Briefly: BSK_LPS_TNFa: BioMAP Diversity Plus: LPS Assay for Tumour Necrosis Factor alpha (TNFa) Biomarker Activity (AID 2283085).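 As to AC50: TNFa protein level quantified by ELISA in the co-culture.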 The following applies: primary human HUVEC with PBMC; actives raise or lower the signal. The method, boiled down: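 HUVEC/PBMC co-culture, LPS-stimulated; 24 h post-dose; TNFa by ELISA; gain or loss of signal fitted bidirectionally vs DMSO baseline.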

Read-out in assay [15]: Vascular cell adhesion molecule 1 (VCAM1), VCAM1 (gene 7412)
Kind of assay: BSK_LPS_VCAM1: BioMAP Diversity Plus: LPS Assay for Vascular cell adhesion molecule 1 (VCAM1) Biomarker Activity (AID 2283086). The following applies: primary human HUVEC with PBMC; actives raise or lower the signal. The method, boiled down: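 ELISA read-out of VCAM-1 at 24 h post-dosing in an LPS-driven HUVEC/PBMC primary human co-culture; gain or loss of signal fitted bidirectionally against DMSO baseline. Cytotoxicity tracked in parallel cultures by SRB total-protein staining.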

Read-out in assay [16]: CD40, CD40 (gene 958)
Briefly: BSK_SAg_CD40: BioMAP Diversity Plus: SAg Assay for CD40 Biomarker Activity (AID 2283088). The following applies: primary human HUVEC with PBMC; actives raise or lower the signal. In a few lines: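 Fluorescence ELISA read-out of CD40 from umbilical vein endothelium plus peripheral blood mononuclear cells, sampled 24 h after dosing. Values come from bidirectional curve fitting with DMSO as baseline.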

Read-out in another assay: CD69, CD69 (gene 969)
Briefly: BSK_SAg_CD69: BioMAP Diversity Plus: SAg Assay for CD69 Biomarker Activity (AID 2283089).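 As to AC50: cell surface CD69 protein quantified by ELISA with fluorescence detection.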 The following applies: primary human HUVEC with PBMC; actives raise or lower the signal. The method, boiled down:
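ELISA, fluorescence read-out: CD69 on human umbilical vein endothelial cell + PBMC co-culture, 24 h post-dosing. Gain or loss of signal fitted bidirectionally against DMSO baseline.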

Read-out in assay [17]: Monocyte Chemoattractant Protein-1 (MCP1), CCL2 (gene 6347)
Kind of assay: BSK_SAg_MCP1: BioMAP Diversity Plus: SAg Assay for Monocyte Chemoattractant Protein-1 (MCP1) Biomarker Activity (AID 2283090). The note with it: primary human HUVEC with PBMC; actives raise or lower the signal. The method, boiled down: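 Values derive from bidirectional fitting of ELISA-measured MCP1 against DMSO controls. Readings were taken 24 h after dosing human vascular endothelial cells co-cultured with peripheral blood mononuclear cells under superantigen stimulation.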

Read-out in assay [18]: E-selectin (Homo sapiens) (UniProt P16581)
Briefly: BSK_SAg_Eselectin: BioMAP Diversity Plus: SAg Assay for Eselectin Biomarker Activity (AID 2283091). The following applies: primary human HUVEC with PBMC; actives raise or lower the signal. The method, boiled down:
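Primary human endothelial cells and peripheral blood mononuclear cells were co-cultured and exposed to chemical for 24 hours. E-selectin levels were then quantified by ELISA, with bidirectional curve fitting normalised to DMSO controls.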

Read-out in another assay: CD38, CD38 (gene 952)
Kind of assay: BSK_SAg_CD38: BioMAP Diversity Plus: SAg Assay for CD38 Biomarker Activity (AID 2283087). The note with it: primary human HUVEC with PBMC; actives raise or lower the signal. In a few lines: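 Measures CD38 on a human endothelial/PBMC co-culture driven by SEB and TSST-1, 24 h after compound exposure, using ELISA with fluorescence detection; DMSO defines baseline for bidirectional curve fitting.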

Activity calls are given as the source filed them. The calls were made as follows: active = hit-call score of the fitted dose curve at least 0.9, where 1 is the maximum; inactive = score below 0.9.

E-selectin (Homo sapiens), sequence (P16581 whole entry, looked up): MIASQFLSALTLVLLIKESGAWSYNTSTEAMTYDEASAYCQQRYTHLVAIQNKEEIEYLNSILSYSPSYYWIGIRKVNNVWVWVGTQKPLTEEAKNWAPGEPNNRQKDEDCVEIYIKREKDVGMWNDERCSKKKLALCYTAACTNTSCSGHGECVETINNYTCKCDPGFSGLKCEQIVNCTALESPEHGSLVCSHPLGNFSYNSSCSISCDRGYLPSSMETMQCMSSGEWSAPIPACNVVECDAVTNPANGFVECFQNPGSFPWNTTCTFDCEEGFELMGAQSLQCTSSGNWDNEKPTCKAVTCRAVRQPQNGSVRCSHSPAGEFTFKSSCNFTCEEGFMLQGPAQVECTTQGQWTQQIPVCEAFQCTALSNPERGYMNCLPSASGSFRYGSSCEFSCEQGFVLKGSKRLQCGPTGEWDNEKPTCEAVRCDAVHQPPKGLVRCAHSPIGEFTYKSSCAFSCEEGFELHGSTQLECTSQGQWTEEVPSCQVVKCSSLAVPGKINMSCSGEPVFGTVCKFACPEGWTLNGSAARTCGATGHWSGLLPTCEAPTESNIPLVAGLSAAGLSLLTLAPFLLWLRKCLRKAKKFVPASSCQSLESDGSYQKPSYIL
Tumor necrosis factor (Homo sapiens), sequence (P01375 whole entry, looked up): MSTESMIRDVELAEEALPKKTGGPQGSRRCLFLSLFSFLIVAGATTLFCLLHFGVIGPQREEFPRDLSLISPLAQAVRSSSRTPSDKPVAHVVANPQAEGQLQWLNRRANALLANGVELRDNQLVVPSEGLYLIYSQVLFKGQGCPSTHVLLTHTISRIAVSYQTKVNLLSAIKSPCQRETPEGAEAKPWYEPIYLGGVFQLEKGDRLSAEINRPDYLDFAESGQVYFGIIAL

For the compound `O=S1(=O)CC(Cl)(Cl)C(Cl)(Cl)C1`, the AC50 in [1] is 1110 nM (active); in [2], 1380 nM (active); in [3] it was 1740 nM (active); in [4] it was 2000 nM (active); with CD40, CD40 (gene 958) [5], 457 nM (active); in [6], 1100 nM (active). Also, the AC50 was 1470 nM (active) in [7]; 5010 nM (active) in [8]; 518 nM (active) in [9]; 1760 nM (active) in [10]; 710 nM (active) in assay [12]; 538 nM (active) in assay [13]. Besides, the AC50 in assay [14] was 938 nM (active); in assay [15], 797 nM (active); with CD40, CD40 (gene 958) [16] it was 480 nM (active); with CD69, CD69 (gene 969) it was 486 nM (active); in assay [17], 807 nM (active); in assay [18], 224 nM (active). Besides, the outcome in [11] was inactive.

`CC(=O)OC(C)(C)C1CC=C(C)CC1` (centres undefined): the outcome in assay [1] is “inactive”; in [2], “inactive”; in [3], “inactive”; in the assay with CD40, CD40 (gene 958) [5] it was “inactive”; in assay [6], “inactive”; in assay [7], “inactive”. Also, the outcome in [8], in [9], in assay [10], in [11], in [12] and in [13] was inactive. In addition, the outcome in [14] is “inactive”; in assay [15], “inactive”; in the assay with CD38, CD38 (gene 952), “inactive”; in the assay with CD40, CD40 (gene 958) [16], “inactive”; with CD69, CD69 (gene 969) it was “inactive”; in assay [17] it was “inactive”. In assay [18], the outcome was inactive. Moreover, the concentration at half-maximal activity (AC50) in [4] is 32400 nM (active).
